Measured values taken from the supplement of paper PMC5499739.
The full ranking holds about 16,000 sequences; the median of “Z-score” is about -0.37, and the highest 2% start at about 3.2. Shown is part of a subset that was picked to be rich in the highest values.

Test system: RBM10 RRM1-ZnF (GST-tagged construct)
Assay: RNAcompete 7-mer binding Z-score; higher = stronger binding preference
Procedure: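 RNAcompete: 20 pmol GST-tagged RBM10 RNA-binding constructs were incubated with a designed RNA pool of about 241,000 sequences up to 41 nt (1.5 nmol) on glutathione beads for 30 min at 4 °C and washed. Bound RNAs were identified by microarray hybridisation. Each RNA 7-mer is scored by a one-sided Z-score of its enrichment, computed over probes that contain the 7-mer within longer pool sequences.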

Sequence | RNAcompete 7-mer binding Z-score
GGGGAUG | 4.52
GUAGAGG | 3.56
UUUAUGG | 0.303
UGACUCA | -0.48
UGUGUGG | 1.89
GAUGGUC | 0.563
GGGUUAG | 4.38
UCUGGGG | 1.39
UGGAACG | 2.13
CUGGGAU | 1.11
GUGGGUU | 3.11
AAAGGUU | 3.12
GCCAGAC | -0.386
UGGGUAA | 2.97
CUUACAC | -0.841
GGUGAGG | 4.5
AGGGUUG | 3.8
ACGGGGG | 3.27
GGAUGGC | 2.58
ACAGGGG | 3.33
AGGGGUG | 3.85
CGUGGGC | 1.85
UAGAUGG | 2.26

Sequence | RNAcompete 7-mer binding Z-score
CGAAGGU | 1.5
GUUUGGA | 1.36
UGGGUUA | 3.28
CAGGUUG | 2.04
UAGGAGG | 2.77
GGGGUUC | 1.79
ACUUCUC | -0.841
GUCUUUA | -0.652
GCUCAAG | -0.386
AUGUGGU | 1.52
GACUAAC | -0.626
CGGAUGG | 2.38
GGCGGGC | 2.11
GCAGCGC | -0.178
AAGGGGC | 3.13
GGAGGAA | 2.93
AGUGGGC | 2.67
AAAAGCG | 0.378
CCUAAGG | -0.344
GAGAGGG | 2.7
UGACCCC | -0.246
UCGGGAG | 1.12
ACGAUUA | -0.366

Sequence | RNAcompete 7-mer binding Z-score
UGGUUGA | 2.02
GUGUUUA | 0.27
AUUCAAA | -0.662
UCGAAGC | -0.36
UUUUCAU | -0.727
UCGGGGC | 1.65
AGGGUUU | 2.56
AAUGGGU | 3.89
AUGGGGC | 2.81
CUGGAGA | 0.501
GGAGGGG | 4.57
GGGGAAC | 2.42
GGGGUAA | 4.14
GAUGGUA | 2.28
GGGGGGC | 2.37
GCCUGCU | -0.724
CGCUAUC | -0.668
GCAGGCA | 0.495
GGAAGGC | 2.63
GCGAAGG | 2.06
UGGGGAU | 3.57
AGGGGCU | 1.35
GGGGGCU | 2.22

Sequence | RNAcompete 7-mer binding Z-score
UGGGUAU | 2.37
GGAGGUU | 2.51
CAUAAGA | -0.513
GUUCUAA | -0.552
UGGGGUC | 2.57
AUGGGCA | 2.11
AAAGGGC | 2.62
UGGUGAA | 1.71
GGGCGGG | 3.66
AUGGAAA | 2.57
UCGGGUA | 1.4
GUAGGGA | 3.87
AACGACU | -0.457
CAGGGUU | 2.15
AGGAUGG | 3.77
UGUGCCA | -0.542
UAGAAGG | 3.12
UGGAGGU | 2.84
AGUAGGC | 0.975
AGCGGAC | 1.16
UUGAACG | -0.139
GUGCUAA | 0.153
GGGUGAG | 4.36

Sequence | RNAcompete 7-mer binding Z-score
GGGAUAG | 4
AAACCAG | -0.324
UGUCCAC | -0.558
AGGGACG | 2.13
UUGGGAG | 2.68
AACAGAA | -0.0447
GGGGUAU | 3.17
CAUGAGG | 1.03
AGACAGG | 1.59
GGCAGUC | 0.28
CGUGGAA | 1.19
UUACGCA | -0.584
AACGGGG | 3.45
AGGUGGA | 3.15
GAGAUGG | 3.54
GCUGGGG | 2.64
GGGUAAA | 3.98
CGGGGAA | 2.71
CAGCGGG | 2.5
AGUAGGG | 4.16
AAUAGGG | 3.28
AAAGGUG | 3.71
AAUUUCG | -0.607

Sequence | RNAcompete 7-mer binding Z-score
AGAUAUC | -0.688
GGUUUUG | 2.03
AGAAGAA | 1
UUUGCUC | -0.867
GUGACGG | 2.02
GUGGUGG | 3.9
AUUUAAC | -0.561
GGAGCGG | 4.52
UUGGUCA | 0.0788
GUCUGAC | -0.529
AGUAGGA | 2.8
UGAGGGG | 3.64
CGGUGGG | 3.2
UUUAGGC | -0.321
CAUCUCA | -0.798
AGAAGGC | 0.699
GGGUGCA | 2.74
UAUAUAA | -0.519
CUACUGA | -0.659
GGUAUGA | 2.19
GGGCGAC | 1.81
GCGGGUA | 2.88
GGACAGU | 0.842

Sequence | RNAcompete 7-mer binding Z-score
UAUAAUA | -0.412
CCCCCAU | -0.448
UAGGAAA | 1.47
CCGAAGG | 0.179
AAUAGGU | 1.37
AUGGCAU | 0.514
AGCUAAG | -0.035
AUUAAGG | 1.2
CGGUUGG | 2.56
UAAUGCA | -0.386
CCUGAUC | -0.792
CCGGGUG | 1.47
GAGGAAU | 1.58
UGGGAAU | 2.53
GAGCGGU | 1.72
ACCAGGA | 0.823
GCAGGGG | 3.32
GCUCCCA | -0.574
GUCGCUA | -0.243
UAAGGUG | 2.16
AGGAUGC | 1.03
AGGUGGU | 2.18
UGUACAC | -0.24

Sequence | RNAcompete 7-mer binding Z-score
AAGGGAG | 3.99
GCGGGUG | 3.17
UACCAAC | -0.668
AAUGGUA | 2.63
UGCCUCC | -0.506
UGGUUAG | 2.24
GAGCGGG | 3.61
AAAGGAA | 3.32
GGGCUCA | 0.485
CACUCGC | -0.604
AUGAGGU | 1.9
AGUCAGU | 0.0105
UGUUAUC | -0.457
GGGUGCG | 2.96
GGGGGUC | 2.18
CGACCGA | -0.519
AAAGGAC | 2.39
AUCUAAC | -0.681
GAUGGGA | 3.76
ACAUGGA | 1.7
ACUGGGU | 2.06
GGGGUAC | 2.57
UGGCGGG | 3.47
